We go through eight compounds from PubChem BioAssay (Tox21).

Test [1] can be described thus: Nuclear factor erythroid 2-related factor 2/antioxidant responsive element (Nrf2/ARE) small molecule agonists: qHTS cell viability counter screen in human keratinocytes (AID 1919968; active = well fitted curve in the direction sought with a large enough effect in the repeat runs; an effect the other way counts as inactive or inconclusive; note: nearly all actives have a fitted effect of over 55% in size; note: potency is the fitted concentration of half-maximal effect). In short, it runs like this:
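Measured as CellTiter-Fluor fluorescence, this readout tracks cytotoxicity in the same wells as the ARE-luciferase screen. HaCaT reporter cells (1,500/well) received compounds after a 5 h pre-incubation and were exposed for 23 h.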
In general terms: Quantitative high-throughput screening tests each substance at several concentrations.

A short description of test [2]: G protein-coupled receptor (GPCR) small molecule agonists, calcium flux assay: HEK293 wild type cell line counter screen (AID 1920065). The procedure, abridged:
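Readout: fluorescence at 480 nm excitation/540 nm emission, sampled at 1 s intervals for 3 min. Cells had been cultured 18 h, then dye-loaded 1 h at 37 C before compound or ATP addition.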
(In general: A change in cytosolic calcium serves as a functional read-out for many receptors and channels.)

The nature of test [3]: p53 small molecule agonists, cell-based qHTS assay with human liver microsomes (AID 1963577). The procedure, abridged: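 Fluorescence of the beta-lactamase reporter in p53RE-bla cells, detected with LiveBLAzer substrate (2 h, room temperature, dark), served as the read-out after 16 h compound exposure at 37 C with human liver microsomes and NADPH, each 0.5 mg/mL final.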
The nature of test [4]: p53 small molecule agonists, cell-based qHTS assay with human liver microsomes: qHTS cell viability counter screen (AID 1963579). Note: nearly all actives have a fitted effect of over 45% in size. The procedure, abridged:
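Cytotoxicity counter screen: p53RE-bla, 4,000 cells/well; 5 h settle, 37 C/5% CO2; cpd + HLM 0.5 mg/mL + NADPH 0.5 mg/mL (final); 16 h, 37 C; CellTiter-Glo, 30 min RT, luminescence.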

Test [5] can be described thus: p53 small molecule agonists, cell-based qHTS assay with rat liver microsomes: qHTS cell viability counter screen (AID 1963580). Note: nearly all actives have a fitted effect of over 45% in size. Note: potency is the fitted concentration of half-maximal effect. The procedure, abridged:
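p53RE-bla HCT-116 cells were exposed 16 h at 37 C to compounds with rat liver microsomes (0.5 mg/mL) and NADPH (0.5 mg/mL). Viability was measured in the same wells as ATP content by CellTiter-Glo luminescence.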

Test [6] is described as follows: p53 small molecule agonists, cell-based qHTS assay: qHTS cell viability counter screen (AID 1963581). Note: nearly all actives have a fitted effect of over 45% in size. Note: potency is the fitted concentration of half-maximal effect. In short, it runs like this: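 In the same plates used for the p53 bla reporter, HCT-116 cells given compounds for 16 h at 37 C received CellTiter-Glo; luminescence was recorded 30 min later at room temperature.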
For test [7], the target named is 5-hydroxytryptamine receptor 2A (Homo sapiens) (UniProt P28223). The test can be described thus: 5-hydroxytryptamine receptor 2A (HTR2A) small molecule antagonists, cell-based qHTS assay (AID 1963586). Note: nearly all actives have a fitted effect of over 45% in size. In short, it runs like this: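 Antagonist-mode intracellular calcium assay: DOI (4 nM) added after 5 min compound pre-incubation at room temperature to dye-loaded HTR2A-CHO cells. Fluorescence followed for 3 min, sampled every second.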
Sequence of 5-hydroxytryptamine receptor 2A (Homo sapiens) (P28223 whole entry, looked up): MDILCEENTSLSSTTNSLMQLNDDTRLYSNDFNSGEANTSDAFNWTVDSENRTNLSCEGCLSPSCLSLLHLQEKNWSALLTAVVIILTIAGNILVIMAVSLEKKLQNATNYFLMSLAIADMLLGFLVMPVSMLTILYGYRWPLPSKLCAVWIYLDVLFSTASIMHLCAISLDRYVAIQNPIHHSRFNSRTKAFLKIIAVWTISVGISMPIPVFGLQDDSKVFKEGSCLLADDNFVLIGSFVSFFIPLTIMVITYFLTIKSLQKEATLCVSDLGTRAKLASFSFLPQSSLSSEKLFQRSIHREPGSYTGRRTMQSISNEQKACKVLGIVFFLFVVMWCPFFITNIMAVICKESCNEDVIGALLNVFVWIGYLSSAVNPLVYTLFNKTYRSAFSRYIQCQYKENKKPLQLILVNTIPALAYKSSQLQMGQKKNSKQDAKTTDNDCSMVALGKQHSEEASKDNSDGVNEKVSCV

For test [8] the target is unchanged. The test can be described thus: 5-hydroxytryptamine receptor 2A (HTR2A) small molecule agonists, cell-based qHTS assay (AID 1963587). Note: nearly all actives have a fitted effect of over 30% in size. Note: potency is the fitted concentration of half-maximal effect. The procedure, abridged:
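CHO cells stably expressing human HTR2A, plated 18 h, loaded with calcium dye 1 h at 37 C. Agonist mode: compounds added and intracellular calcium fluorescence recorded kinetically for 2 min at 1 sec intervals.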

Test [9] concerns the target Muscarinic acetylcholine receptor M1 (Homo sapiens) (UniProt P11229). The test can be described thus: Cholinergic receptor muscarinic 1 (CHRM1) small molecule antagonists, cell-based qHTS assay (AID 1963588). Note: nearly all actives have a fitted effect of over 40% in size. Note: potency is the fitted concentration of half-maximal effect. In short, it runs like this:
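CHRM1-CHO calcium-flux assay, antagonist mode. Cells were seeded 18 h, dye-loaded 1 h at 37 C and given compound for 5 min at RT, then acetylcholine was added at 50nM. FDSS fluorescence was read 3 min; 15 concentrations, three runs.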

Test [10] shares this target. The test can be described thus: Cholinergic receptor muscarinic 1 (CHRM1) small molecule agonists, cell-based qHTS assay (AID 1963589). Note: nearly all actives have a fitted effect of over 35% in size. In short, it runs like this: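 Each compound was tested at 15 concentrations across three independent runs on dye-loaded CHO cells stably expressing human CHRM1, reading intracellular calcium fluorescence kinetically at 1 sec intervals.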

Test [11] is described as follows: cAMP Responsive Elements (CRE) small molecule agonists, cell-based qHTS assay (AID 1963590). The procedure, abridged:
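Cell line: CRE-bla HEK 293T; medium DMEM/10% dialyzed FBS/0.1 mM NEAA/1 mM pyruvate/25 mM HEPES; 3 h compound exposure; beta-lactamase FRET readout after 2 h substrate loading at RT.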

Test [12] is described as follows: cAMP Responsive Elements (CRE) small molecule antagonists, cell-based qHTS assay (AID 1963591; active = well fitted inhibition curve with a large enough effect in the signal ratio in the repeat runs, not every such curve was filed as active; the % refers to the signal ratio). The procedure, abridged: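 Inhibition of NKH477-driven (0.25 uM final) CRE-beta-lactamase signal in HEK293T cells, 3 h compound exposure at 37 °C, detected by FRET substrate fluorescence.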
Test [13] has as its target Beta-2 adrenergic receptor (Homo sapiens) (UniProt P07550). The test can be described thus: Adrenergic beta2 receptor (ADRB2) small molecule antagonists, cell-based qHTS assay (AID 1963592). Note: series mostly up to about 92 µM; nearly all actives have a fitted effect of over 50% in size. In short, it runs like this: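 Cells (CHO, stable ADRB2 overexpression) incubated 18-20hr at 37C; compounds added from DMSO; agonist mix (1nM isoproterenol, 100uM IBMX, 25uM Ro-20-1724) added; 0.5hr RT; d2-cAMP and anti-cAMP-cryptate added; 1hr RT; 665/615 nm read.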

The target is the same in test [14]. The test can be described thus: Adrenergic beta2 receptor (ADRB2) small molecule agonists, cell-based qHTS assay (AID 1963593).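 For activation: CHO cells stably overexpressing human ADRB2.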 Note: potency is the fitted concentration of half-maximal effect. In short, it runs like this: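 CHO cells stably over-expressing ADRB2 were plated overnight at 37C, then dosed with compounds plus a stimulation mix containing 100uM IBMX and 25uM Ro-20-1724 for 0.5hr at room temperature. cAMP was measured by HTRF competition, 1hr.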

The target of test [15] is D(2) dopamine receptor (Homo sapiens) (UniProt P14416). The test can be described thus: Dopamine D2 receptor (DRD2) small molecule agonists, cell-based qHTS assay (AID 1963594). Note: nearly all actives have a fitted effect of over 35% in size. Note: potency is the fitted concentration of half-maximal effect. The procedure, abridged: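 HEK293 cells stably expressing human DRD2, pre-treated with PDE inhibitor Ro20-1724 (0.1 mM final) and compound 10 min at room temperature, then stimulated with NKH477 (200nM […]) for 30 min. cAMP read by HTRF (665/620 nm).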
Sequence of D(2) dopamine receptor (Homo sapiens) (P14416 whole entry, looked up): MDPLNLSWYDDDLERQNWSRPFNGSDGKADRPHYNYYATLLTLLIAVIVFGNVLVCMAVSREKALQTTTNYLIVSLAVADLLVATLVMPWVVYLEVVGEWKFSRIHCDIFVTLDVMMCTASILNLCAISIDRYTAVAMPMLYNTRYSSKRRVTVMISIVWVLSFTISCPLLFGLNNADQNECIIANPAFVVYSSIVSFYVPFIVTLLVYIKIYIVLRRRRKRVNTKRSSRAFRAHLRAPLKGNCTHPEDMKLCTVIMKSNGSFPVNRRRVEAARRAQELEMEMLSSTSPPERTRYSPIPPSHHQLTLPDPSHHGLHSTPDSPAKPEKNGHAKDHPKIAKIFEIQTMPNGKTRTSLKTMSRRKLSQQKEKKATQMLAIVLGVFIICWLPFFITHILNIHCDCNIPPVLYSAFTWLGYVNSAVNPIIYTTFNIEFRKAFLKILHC

Test [16] shares this target. The test can be described thus: Dopamine D2 receptor (DRD2) small molecule antagonists, cell-based qHTS assay (AID 1963595; active = well fitted inhibition curve with a large enough effect in the signal ratio in the repeat runs, with a control signal flat; the % refers to the signal ratio; note: potency is the fitted concentration of half-maximal effect). The procedure, abridged: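 HEK293 cells stably expressing DRD2 were preincubated with 0.1 mM Ro20-1724, then with compound for 10 min at room temperature. Cells were stimulated with 200 nM NKH477 plus 12 nM quinpirole for 30 min, and cAMP was read by HTRF.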

The target in test [17] is Gonadotropin-releasing hormone receptor (Homo sapiens) (UniProt P30968). The test can be described thus: Human gonadotropin-releasing hormone receptor (GnRHR) small molecule agonists, calcium flux assay in GnRHR-HEK293 cells (AID 1920063). Note: nearly all actives have a fitted effect of over 35% in size. Note: potency is the fitted concentration of half-maximal effect. The procedure, abridged:
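Fluorescence kinetics (480 nm excitation, 540 nm emission; 3 min, 1 s steps) report calcium mobilisation in human GnRHR-HEK293 cells in agonist mode. Dye incubation: 1 h, 37 C.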

The nature of test [18]: p53 small molecule agonists, cell-based qHTS assay with rat liver microsomes (AID 1963578). The procedure, abridged:
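Cells carrying a p53 response element–beta-lactamase reporter were plated and rested 5 h, then dosed with compound in DMSO plus rat liver microsomes and NADPH, each at 0.5 mg/mL final. After 16 h at 37 C, LiveBLAzer substrate was added for 2 h.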

Test [19] is described as follows: p53 small molecule agonists, cell-based qHTS assay (AID 1963582; active = well fitted activation curve with a large enough effect in the signal ratio in the repeat runs, not every such curve was filed as active; the % refers to the signal ratio). In short, it runs like this:
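Compounds are pin-transferred in DMSO onto p53RE-bla cells and incubated 16 h at 37 C. The B/G FRET beta-lactamase substrate is then applied for 2 h at RT and fluorescence recorded.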

Test [20] concerns the target KiSS-1 receptor (Homo sapiens) (UniProt Q969F8). The test can be described thus: Human kisspeptin (KISS1R) small molecule agonists, calcium flux assay in KISS1R-HEK293 cells (AID 1920064; active = well fitted curve in the direction sought with a large enough effect in the repeat runs; an effect the other way counts as inactive or inconclusive). In short, it runs like this:
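Measures KISS1R agonism through calcium-sensitive dye fluorescence in stably transfected HEK293 cells, read for 3 min after pin-tool compound delivery; 15-point titrations in triplicate.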

Unmarked numbers belong to inactive results. Results filed as inconclusive are left out. Activity calls are given as the source filed them. Unless noted, calls come from the whole dose curve.

Sequence of Muscarinic acetylcholine receptor M1 (Homo sapiens) (P11229 whole entry, looked up): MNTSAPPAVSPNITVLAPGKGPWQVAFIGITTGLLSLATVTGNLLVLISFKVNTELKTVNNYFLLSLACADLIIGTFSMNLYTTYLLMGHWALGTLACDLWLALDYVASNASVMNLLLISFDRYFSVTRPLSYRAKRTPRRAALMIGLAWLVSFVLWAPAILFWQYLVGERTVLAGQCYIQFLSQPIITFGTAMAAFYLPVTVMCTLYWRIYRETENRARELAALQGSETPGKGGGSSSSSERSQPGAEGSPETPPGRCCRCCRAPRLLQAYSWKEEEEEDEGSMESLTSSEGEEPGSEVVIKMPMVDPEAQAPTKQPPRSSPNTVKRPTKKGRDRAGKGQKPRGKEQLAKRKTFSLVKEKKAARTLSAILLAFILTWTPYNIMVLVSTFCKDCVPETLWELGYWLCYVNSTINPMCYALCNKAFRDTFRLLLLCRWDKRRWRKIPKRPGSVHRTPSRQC
Sequence of Beta-2 adrenergic receptor (Homo sapiens) (P07550 whole entry, looked up): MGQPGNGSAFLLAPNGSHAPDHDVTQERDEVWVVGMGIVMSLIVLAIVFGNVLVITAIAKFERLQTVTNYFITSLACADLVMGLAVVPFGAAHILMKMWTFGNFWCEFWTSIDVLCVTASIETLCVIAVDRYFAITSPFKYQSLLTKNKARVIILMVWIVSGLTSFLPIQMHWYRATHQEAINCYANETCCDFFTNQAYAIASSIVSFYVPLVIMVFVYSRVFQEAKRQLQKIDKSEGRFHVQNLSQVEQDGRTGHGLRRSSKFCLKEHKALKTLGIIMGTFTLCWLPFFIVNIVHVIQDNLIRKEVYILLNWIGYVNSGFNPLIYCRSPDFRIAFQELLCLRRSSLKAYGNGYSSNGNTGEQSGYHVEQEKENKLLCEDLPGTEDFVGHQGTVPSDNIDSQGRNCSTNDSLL
Sequence of KiSS-1 receptor (Homo sapiens) (Q969F8 whole entry, looked up): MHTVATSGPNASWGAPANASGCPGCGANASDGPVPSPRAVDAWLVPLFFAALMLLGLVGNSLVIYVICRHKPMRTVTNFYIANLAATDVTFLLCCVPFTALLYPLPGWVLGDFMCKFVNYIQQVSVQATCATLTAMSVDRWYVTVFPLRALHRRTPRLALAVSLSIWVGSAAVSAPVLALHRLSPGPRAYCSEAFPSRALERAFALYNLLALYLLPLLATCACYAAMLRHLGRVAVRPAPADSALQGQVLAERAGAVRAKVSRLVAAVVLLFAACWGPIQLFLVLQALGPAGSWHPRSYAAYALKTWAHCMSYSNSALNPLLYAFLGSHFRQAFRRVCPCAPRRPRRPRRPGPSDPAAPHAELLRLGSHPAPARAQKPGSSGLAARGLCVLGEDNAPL
Sequence of Gonadotropin-releasing hormone receptor (Homo sapiens) (P30968 whole entry, looked up): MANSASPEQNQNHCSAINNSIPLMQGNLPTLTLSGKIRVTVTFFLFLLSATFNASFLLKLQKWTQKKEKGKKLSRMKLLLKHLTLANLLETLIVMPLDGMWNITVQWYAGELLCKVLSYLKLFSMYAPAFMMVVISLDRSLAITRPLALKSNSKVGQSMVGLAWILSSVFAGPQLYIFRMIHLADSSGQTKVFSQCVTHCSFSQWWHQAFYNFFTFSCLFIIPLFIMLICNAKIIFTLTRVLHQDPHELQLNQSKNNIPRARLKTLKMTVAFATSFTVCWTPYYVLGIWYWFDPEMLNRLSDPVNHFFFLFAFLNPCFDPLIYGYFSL

For `CN/C(=N\[N+](=O)[O-])NCC1CCOC1` (stereo unspecified), the Potency entry in test [1], in [2], in [3], in test [4], in test [5] and in test [6] was “inactive” in each case. For the same compound, the Potency entry in test [7], in test [8], in [9], in [10], in [11] and in [12] was “inactive” throughout. In addition, the Potency entry in test [13], in [14], in test [15] and in test [16] was “inactive” throughout.
In the case of `CC(C(O)c1ccccc1)N(C)C/C=C/c1ccccc1` (stereo unspecified), the Potency entry in test [1], in test [17], in test [2], in test [3], in test [18] and in test [4] was “inactive” throughout. The Potency entry in test [5], in test [6], in test [19], in [8], in test [10] and in test [12] was “inactive” throughout. The Potency entry in [14] and in [15] was “inactive” throughout.
`O=[N+]([O-])C(Br)(CO)CO`: the Potency entry in test [1], in test [20], in test [2], in test [5], in test [6] and in test [7] was “inactive” each time. In addition, the Potency result in test [9], in test [10] and in test [13] was “inactive” in each case.
For `C[C@H](N)[C@H](O)c1ccc(O)c(O)c1`, the Potency entry in test [1], in test [20], in test [2], in test [3], in [18] and in [4] was “inactive” throughout. The Potency entry in test [5], in test [6], in test [19], in test [8], in test [9] and in [10] was “inactive” each time. Besides, the Potency result in test [12] and in [15] was “inactive” in each case. In addition, the Potency in test [14] was 7.5 µM (active).
Take `CC(=O)NNc1ccccc1`: the Potency entry in test [1], in [17], in test [4], in test [5], in [6] and in [7] was “inactive” in each case. For the same compound, the Potency entry in test [8], in test [9], in [10], in test [11], in test [12] and in test [16] was “inactive” each time.
Take `CC(=O)[O-].CC(=O)[O-].[Hg+2]`: the Potency in test [1] was 3.06 µM (active); in test [17], 38.9 µM (active); in test [5] it was 16.2 µM (active); in test [6], 7.25 µM (active); in [8], 49 µM (active); in [9] it was 21.1 µM (active). In addition, the Potency was 14.2 µM (active) in test [15] and 5.45 µM (active) in test [16]. For the same compound, the Potency result in test [2] and in test [7] was “inactive” throughout.
For `C=CC(C)(CCC=C(C)C)OC(=O)c1ccccc1N` (stereo unspecified), the Potency entry in test [1], in test [20], in [2], in [3], in test [18] and in [4] was “inactive” each time. The Potency entry in test [5], in test [6], in test [19], in [8], in test [9] and in [10] was “inactive” throughout. Also, the Potency result in test [11], in [12], in [13], in test [15] and in test [16] was “inactive” in each case.
`CC(=O)[O-].CC(=O)[O-].O.O.O.[Pb+2]`: the Potency result in [1], in test [20], in test [2], in test [4], in test [5] and in test [6] was “inactive” throughout. Moreover, the Potency entry in [7], in test [8], in [10], in test [11], in [13] and in [15] was “inactive” throughout. Further, the Potency result in test [16] is “inactive”.
